Casp7 inh – qHTS Assay for Allosteric/Competitive Inhibitors of Caspase-7; P55210; recombinant caspase-7, Ac-DEVD-AFC fluorescence rate; Potency, µM (series often up to 57.5 µM), for the others: top-dose activity change, negative = inhibition, most hits filed as inhibitors; 75,000 compounds, 0.02% hits; AID 889, 2007; active = well fitted inhibition curve with a large enough effect in the main read-out, with a control signal flat, not every such curve was filed as active; inconclusive = small, poorly fitted or top-dose-only effect, or a change in a side signal; also: % of control where 0% means no effect
HEK293 cAMP cs – qHTS Assay for Agonists of the Thyroid Stimulating Hormone Receptor: Activators of Intracellular cAMP Concentrations in Parental HEK 293; 73,000 compounds, 2.5% hits; parental HEK293 CNG cAMP sensor, membrane potential fluorescence; Potency, µM (top dose mostly 57.1 µM), for inactives: at the top dose activation, usual class: activators; AID 938, 2007; also: % of control where 0% means no effect; nearly all actives have a fitted effect of over 55% in size
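Parental HEK 293 cells stably expressing a cAMP-gated CNG channel were loaded with membrane potential dye containing 100 uM RO 20-1724 for 60 min. Compound added for 30 min; depolarization read as fluorescence intensity at 590 nm.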
Casp1 inh – qHTS Assay for Allosteric/Competitive Inhibitors of Caspase-1; P29466; Caspase-1 enzyme, Ac-WEHD-AFC fluorogenic rate; Potency, µM (top dose mostly 57.5 µM), inactives show at the highest dose activity change, negative = inhibition, actives largely listed as inhibitors; 75,000 compounds, 0.03% hits; AID 900, 2007;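 also: plate controls were vehicle for no effect and no substrate for full effect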
USP2a inhib – qHTS Assay for Inhibitors of Ubiquitin-specific Protease USP2a; Ubiquitin carboxyl-terminal hydrolase 2 (Homo sapiens), O75604; USP2a enzymatic assay, qHTS inhibition; Potency, µM (series often up to 38.3 µM), for inactives: at the highest dose activity change, negative = inhibition, hits mostly inhibitors; 60,000 compounds, 0.1% hits; also: nearly all actives have a fitted effect of over 60% in size
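Coupled readout: USP2-cleaved Ub-PLA2 (20nM final) turns over NBD C6-HPC (20uM final), Ex 460nm/Em 535nm after 2.5 h, time-zero read flagging artifacts. Enzyme (20nM final, pH 8.0 Tris) given 30 min RT with compound first; NEM defines full inhibition.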
TSHR ag – qHTS Assay for Agonists of the Thyroid Stimulating Hormone Receptor. AID 926, 2007. Potency, µM (titrated, usually from 57.1 µM), for the others: top-dose activation, most hits filed as activators. HEK293-CNG-TSHR cells (CNG channel as cAMP sensor), membrane potential dye, cAMP. Thyrotropin receptor (Homo sapiens), P16473. 73,000 compounds, 0.48% hits; active = well fitted activation curve with a large enough effect in the main read-out, with a control signal flat, not every such curve was filed as active; inconclusive = small, poorly fitted or top-dose-only effect, or a change in a side signal; inactive = no such curve, though single readings can be large or run the other way; % of control where 0% means no effect;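 also: the control signal comes from parental cells without the receptor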
Target sequence (P16473 whole entry, looked up): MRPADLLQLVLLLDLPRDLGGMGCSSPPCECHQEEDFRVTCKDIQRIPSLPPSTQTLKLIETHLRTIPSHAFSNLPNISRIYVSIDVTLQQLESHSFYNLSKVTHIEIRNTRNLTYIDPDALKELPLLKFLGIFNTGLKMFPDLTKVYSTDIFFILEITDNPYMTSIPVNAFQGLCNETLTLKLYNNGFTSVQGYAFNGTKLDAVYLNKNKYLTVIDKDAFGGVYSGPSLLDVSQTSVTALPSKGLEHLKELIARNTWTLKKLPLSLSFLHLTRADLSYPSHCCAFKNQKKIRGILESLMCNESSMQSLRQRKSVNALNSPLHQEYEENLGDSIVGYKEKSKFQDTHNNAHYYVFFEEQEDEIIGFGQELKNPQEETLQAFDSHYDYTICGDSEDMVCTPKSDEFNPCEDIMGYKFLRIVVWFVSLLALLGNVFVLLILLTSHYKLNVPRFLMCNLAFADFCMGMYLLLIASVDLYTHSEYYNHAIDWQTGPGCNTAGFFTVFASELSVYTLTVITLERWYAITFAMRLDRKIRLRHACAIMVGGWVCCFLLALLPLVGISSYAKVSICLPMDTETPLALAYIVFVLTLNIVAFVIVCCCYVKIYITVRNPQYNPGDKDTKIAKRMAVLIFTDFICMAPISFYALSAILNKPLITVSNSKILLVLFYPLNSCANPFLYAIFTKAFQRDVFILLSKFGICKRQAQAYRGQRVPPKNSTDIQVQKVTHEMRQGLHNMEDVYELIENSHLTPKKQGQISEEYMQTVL
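HEK 293 cells stably expressing TSHR and a cAMP-gated CNG channel; parental CNG-only cells as counterscreen. Cells preloaded 60 min with membrane potential dye plus 100 uM RO 20-1724, then compound 30 min; fluorescence read at 590 nm.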
CRE-bla Fsk – Cell signaling CRE-BLA (Fsk stim). Potency, µM (top dose mostly 38.2 µM), without a hit: top-dose activity change, negative = inhibition, usual class: activators. 71,000 compounds, 2.5% hits. AID 662, 2007. CHO CRE-bla reporter (cAMP response element driving beta-lactamase), forskolin EC10, beta-lactamase ratio; active = well fitted activation curve with a large enough effect in the signal ratio, with a control signal flat, not every such curve was filed as active; inconclusive = small, poorly fitted or top-dose-only effect, or effect the other way, or a change in a side signal; the % refers to the signal ratio; also: % of control where 0% means no effect
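qHTS titration format; CRE-bla CHO reporter; stimulus EC10 NKH 477, a water-soluble forskolin. Read: CCF4 460/530 nm ratio. Potency expressed as AC50 for activators or inhibitors.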
Active calls of the source: *; ? = inconclusive; . = no result shown; [ ] = another dose, or the depositor's remark. Rows were chosen to be rich in hits. Some 5% of all compounds tested hit in one or more screens of this group. Unless noted, calls follow the shape of the dose curve; as a rule, active = well fitted curve in the direction sought with a large enough effect; inconclusive = small, poorly fitted or top-dose-only effect, or another doubt; inactive = no such curve, though single readings can be large; an effect the other way counts as inactive or inconclusive. Potency is read from the fitted curve at half-maximal effect.

SMILES | Casp7 inh | HEK293 cAMP cs | Casp1 inh | USP2a inhib | TSHR ag | CRE-bla Fsk
Cc1ccc(NS(=O)(=O)c2cc(C(=O)O)ccc2Cl)cc1C | -1% | 10% | -1% | . | 7% | .
Cc1ccc(S(=O)(=O)N(Cc2nccn2C)C(C)C)cc1 | 0% | 25% | -2% | 1% | 25µM* | ?
Nc1c(S(=O)(=O)c2cccs2)c2nc3ccccc3nc2n1Cc1ccc2c(c1)OCO2 | -21% | -1% | -24% | 11% | -3% | 1%
CCC1CCCCN1C(=O)CSc1nc2c([nH]c3ccccc32)c(=O)n1C (stereo unspecified) | -3% | 32µM* | 1% | 25% | ? | -2%
N[C@H](CCCC(=O)O)C(=O)O | -2% | -3% | -1% | 3% | . | -5%
COc1cc(CO)cc(Br)c1OCC(=O)O | -3% | 13% | -1% | . | 25µM* | -6%
C[C@@]1(C(=O)O)CCC[C@@H]1C(=O)O | 1%[11.5 µM] | 4%[11.4 µM] | -3%[11.5 µM] | . | -3%[11.4 µM] | 9%[7.6 µM]
CC(C)CO/N=C1/C[C@@H](O)[C@@H](O)[C@@H]2[C@@H]3C(=O)N(Cc4ccc5c(c4)OCO5)C(=O)[C@H]3CC[C@@H]12 | -1%[11.5 µM] | -3%[11.4 µM] | -2%[11.5 µM] | . | -3%[11.4 µM] | .
Cc1ccc(-c2nnn(CC(=O)N(c3ccc(F)cc3)C(C(=O)NC3CCCC3)c3ccco3)n2)o1 (stereo unspecified) | 3% | 22% | -1% | 5% | 1% | 6%
Cc1cnc(CNc2ccnc(-c3ccc(C(=O)N(C)C)cc3)n2)cn1 | 0% | 2% | 1% | 3% | 2% | 10%
C=CCn1c2ccccc2c2nnc(SCC(=O)NC(C(=O)OC)C(C)C)nc21 (stereo unspecified) | 1% | -2% | 1% | 7% | 13% | 5µM*
Cc1ccc(-n2nc(C(=O)NCc3ccco3)c3c4ccccc4n(C)c3c2=O)cc1 | 6% | 4µM* | 4% | 37% | ? | 10%
CCOC(=O)c1c(C)oc2ccc(O)c(CN3CCCCC3)c12 | -1% | 16µM* | 1% | -1% | ? | ?
Fc1ccc(C(c2nnnn2Cc2ccco2)N2CCN(C3CCCCC3)CC2)cc1 (stereo unspecified) | 0% | ? | 0% | 13% | ? | -16%
CC1=C(C#N)C(C)C2=C(CC(C)(C)CC2=O)N1 (stereo unspecified) | ? | 1% | . | 3% | 7% | ?
CCOC(=O)Cc1nnc(NC(=O)C(CC)Sc2nnc3c4ccccc4n(C)c3n2)s1 (stereo unspecified) | -4% | -11% | 0% | 45% | 10% | 13µM*
O=c1c2ccccc2nc2sc3ccccc3n12 | -2% | 16% | 1% | 16% | -5% | 28%
Cc1onc(-c2ccccc2Cl)c1C(=O)Nc1cccc2nsnc12 | -26% | 32µM* | . | -11% | ? | ?
CCN(CCO)C[C@H]1CCC[C@H]2CCCC[C@@H]21 | 0%[11.5 µM] | 0%[11.4 µM] | -2%[11.5 µM] | . | 4%[11.4 µM] | -1%[7.6 µM]
Cc1cc(C)n2nc(SCC(=O)c3ccc[nH]3)nc2n1 | -2% | 4% | -1% | 10% | -4% | ?
CCCSc1oc(-c2ccco2)nc1S(=O)(=O)c1ccccc1 | -6% | 25µM* | -2% | -8% | ? | 24%
Cc1ccc(-c2nnn(CC(=O)N(Cc3cccs3)C(C(=O)NC(C)(C)C)c3ccc(C)o3)n2)o1 (stereo unspecified) | -1% | 25µM* | -3% | 11% | ? | ?
C=CCn1cnc2c(c1=O)c1nc3ccccc3nc1n2/N=C/c1ccccn1 | -4% | -4% | -1% | 9% | -10% | 2.5µM*
CCC1CCCCN1C(=O)Cn1c(C(=O)OC)cc2sc(Cl)cc21 (stereo unspecified) | -1% | 16µM* | -1% | 12% | ? | 5%
COc1ccc(CNc2ncnc3ccc(-c4cccc(C#N)c4)cc23)c(OC)c1 | -5% | 18% | -3% | 4% | 16% | 0.79µM*
SMILES | Casp7 inh | HEK293 cAMP cs | Casp1 inh | USP2a inhib | TSHR ag | CRE-bla Fsk
CN(CCC(=O)O)S(=O)(=O)c1ccccc1 | -1%[11.5 µM] | 7%[11.4 µM] | -1%[11.5 µM] | . | 8%[11.4 µM] | 9%[7.6 µM]
COC(=O)c1ccccc1NC(=O)CSc1nnc(COc2cccc(OC)c2)n1C | 2% | 13µM* | -2% | 5% | ? | 2%
O=C(c1ccco1)N1CCC2(CC1)CN(C(c1ccccc1)c1ccccc1)C2 | -2% | ? | -3% | 63% | ? | -12%
O=C(O)CCCSc1ccccc1 | 0%[11.5 µM] | 4%[11.4 µM] | 1%[11.5 µM] | . | 0%[11.4 µM] | 0%[7.6 µM]
Nc1ncnc2nc[nH]c12.Nc1ncnc2nc[nH]c12.[Cl][Pt]([Cl])([Cl])[Cl] | . | 0%[11.4 µM] | . | . | -4%[11.4 µM] | 1%[7.6 µM]
CN1CC[C@@]2(CCN3CCc4c(oc5ccccc45)[C@@H]3C2)N(C)C1=O | 0% | 10% | 1% | -1% | 5% | -5%
O=C(CSc1nc2cccnc2n1Cc1ccccc1)NCc1ccco1 | -1% | 6.3µM* | -2% | 23% | ? | -12%
COCCn1c(-c2ccco2)nc2nc3ccccc3nc21 | ? | -1% | . | 8% | -8% | 7.9µM*
O=c1[nH]c(=S)[nH]c2c1CN(CCCN1CCOCC1)CN2 | 1%[11.5 µM] | 0%[11.4 µM] | -3%[11.5 µM] | . | 4%[11.4 µM] | ?
CSc1nc(-c2ccco2)cc(-c2ccccc2)c1C#N | -4% | ? | -6% | 79% | ? | ?
CCn1c(SCC(=O)NCc2ccccc2)nc2ccccc2c1=O | 3% | 122% | -1% | -6% | -4% | 8%
O=C1C2=C(Nc3cc([N+](=O)[O-])ccc3N2)O[C@@H]1c1c[nH]c2ccc(COc3ccccc3)cc12 | 1%[11.5 µM] | -4%[11.4 µM] | -2%[11.5 µM] | . | -1%[11.4 µM] | -1%[7.6 µM]
CCc1nc(NCc2ccco2)c2oc3ccccc3c2n1 | -3% | 30% | 2% | 2% | . | 4µM*
Cn1c(=O)c2c(nc(N3CCCCC3)n2CCSc2nc3ccccc3s2)n(C)c1=O | 0% | ? | 1% | 15% | ? | 2%
COc1ccc(C)cc1NC(=O)CSc1nnc(-c2cc3cccc(OC)c3o2)n1N | 5% | 16µM* | 1% | 23% | ? | 21%
COCCn1c(=N)c(C(=O)NCc2ccco2)cc2c(=O)n3ccccc3nc21 | ? | 6% | . | 2% | 0% | ?
O=S(=O)(N1CCCCC1)n1c(Cc2ccccc2)nc2ccccc21 | -3% | 32µM* | -2% | -25% | ? | -8%

Source: PubChem BioAssay
